# Test system: TYK2(JH1domain-catalytic)
# Conditions: concentration: 1 μM, replicates: in singlicate; n = 1
# 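Note: KINOMEscan kinase panel screen.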
row,Structure (SMILES),%Inh [%]
1,CCn1c(-c2nonc2N)nc2c(-c3ccccc3)ncc(OCCCN)c21.O=C(O)C(F)(F)F.O=C(O)C(F)(F)F [GSK260205],88
2,Cc1ccc(-c2ccc3occ(-c4ccc(S(C)=O)cc4)c3c2)nn1 (stereo not shown),1
3,Cn1cc(-c2ccc3c(c2)CCN3C(=O)Cc2cc(F)cc(F)c2F)c2c(N)ncnc21 [GSK2634140],11
4,COc1ccc(C)c(Nc2ccnc(Nc3ccc(-c4cnc[nH]4)cc3)n2)c1.Cl [GW784041],44
5,c1ccc(Oc2ccc(Nc3ccnc4cc(-c5ccc(CN6CCCCC6)o5)ccc34)cc2)nc1 [GW567143],16
6,CN(c1ccc(F)c(NC(=O)c2cccc(OC(C)(C)C#N)c2Cl)c1)c1ccc2nc(NC(=O)C3CC3)sc2n1,11
7,COc1cc(Nc2nccc(N3CCC(NS(=O)(=O)c4ccc(NC(C)=O)cc4)CC3)n2)cc(OC)c1OC [GSK1379825],75
8,Cc1ccc(C)c(NC(=O)Nc2ccc(C)c(-c3ccc(C(=O)Nc4ccncc4)cc3)c2)c1 [GSK1398473],0
9,CCNc1nccc(-c2c(-c3ccc(F)cc3)ncn2C2CCN(C)CC2)n1,0
10,Cc1ccc(NC(=O)c2cccc(N3CCCCC3)c2)cc1-c1ccc(C(=O)NCC2CC2)cc1 [GSK1917008],16
11,Cl.Cl.NCC(NC(=O)c1cc(-c2cccnc2)c(-c2ccnc3[nH]ccc23)s1)c1ccccc1 (stereo not shown) [GSK1323434],28
12,COc1cccc(-c2nc(-c3ccccc3)[nH]c2-c2ccncc2)c1 [SB-610250],18
13,Cn1cc(-c2cnc(N)c3c(-c4ccc5c(c4)CCN5C(=O)Cc4ccccc4)csc23)cn1 [GSK2593074],0
14,CN(C)CCNS(=O)(=O)c1ccc(-c2ccnc3[nH]ccc23)cc1 [GSK977620],46
15,O=C(Nc1n[nH]c2nc(-c3cccc(O)c3)ccc12)C1CC1 [SB-711805],18
16,Nc1cccc(-c2ccc3c(N)n[nH]c3c2)c1 [GSK2193613],13
17,Cl.O=C(Nc1ccc(Oc2ccc3[nH]c(NC(=O)c4ccco4)nc3c2)cc1)Nc1cc(C(F)(F)F)ccc1F [GW683134],16
18,COc1cccc2c(-c3ccncc3)c(-c3ccc(F)cc3)nn12 [GW468513],25
19,COc1cc(Nc2ccnc3cc(-c4ccncc4)ccc23)cc(OC)c1OC.Cl [GW494610],17

row,Structure (SMILES),%Inh [%]
1,O=C(O)C(F)(F)F.O=c1[nH]ccc2nc(N[C@@H]3CCNC3)nc(Nc3ccc4c(c3)S(=O)(=O)CC4)c12 [GSK2181306],90.8
2,Cl.N#CCc1ccc(Nc2nccc(Nc3ccc(Oc4ccccc4)cc3)n2)cc1 [GW639905],40
3,Cc1ccc(O)cc1Nc1ccnc2cc(-c3ccc(CN4CCCCC4)o3)ccc12 [GW557777],63
4,Cl.Cl.NC(CNC(=O)c1cc(Br)c(-c2ccnc3[nH]ccc23)s1)c1ccccc1 (stereo not shown) [GSK1322949],71
5,CN(c1ccc2c(c1)nc(NCc1ccccc1)n2C)c1ccnc(Nc2ccc(CS(C)(=O)=O)cc2)n1.Cl [GW811603],40
6,Cc1ccc(O)cc1Nc1ccnc2ccc(C(C)(C)C)cc12 [GW856805],54
7,COC(=O)Nc1nc2ccc(Oc3ccc(NC(=O)Nc4cc(C(F)(F)F)ccc4F)cc3)cc2[nH]1.Cl [GW654607],8
8,Cn1cc(-c2ccc3c(c2)CCN3C(=O)Cc2cc(F)cc(C(F)(F)F)c2)c2c(N)ncnc21 [GSK2635225],0
9,COc1cccc(CC(=O)N2CCc3cc(-c4cn(C)c5ncnc(N)c45)ccc32)c1 [GSK2608899],0
10,N#Cc1cnc2cc(-c3cnc(CNCCN4CCOCC4)s3)ccc2c1Nc1ccc(Oc2ccccc2)cc1 [GW664114],0
11,O=C(Nc1n[nH]c2cc(-c3cccs3)ccc12)C1CC1 [SB-731284],28
12,CN(C)CCOc1ccc(-c2cc(-c3ccc(Cl)c(O)c3)c(-c3ccncc3)[nH]2)cc1.Cl.Cl [SB-684387],8
13,Cc1cccc(Nc2nc(NCCN)ncc2C(N)=O)c1 [GSK1292139],44
14,COC(=O)Nc1nc2cc(Oc3ccc(NC(=O)Nc4cccc(SC)c4)cc3)ccc2[nH]1.Cl [GW697999],10
15,Nc1ncnc2scc(-c3ccc(NC(=O)Cc4cc(F)ccc4F)cc3)c12.O=C(O)C(F)(F)F [SB-731254-M],2
16,CC(C)c1nc(-c2ccc(F)c(NS(=O)(=O)c3c(F)cccc3F)c2)c(-c2ccnc(Nc3ccc(N4CCOCC4)nc3)n2)s1 [GSK1804250],39
17,NCCC(NC(=O)c1cc(Br)c(-c2ccnc3[nH]ccc23)s1)c1ccccc1.O=C(O)C(F)(F)F.O=C(O)C(F)(F)F (stereo not shown) [GSK1307810],83
18,COc1ccc(NC(=O)c2ccoc2)cc1-c1ccc(C(=O)NCC2CC2)cc1 [GW810437],61

# From publication PMC5540273 (PLoS ONE, 2017)
